From PubChem BioAssay AID1159580 (chemical genetic matrix, 2015)
Values joined by “and” are separate entries in the source; they are usually repeats but may differ in a detail not shown here. Equal values may be shown once. Out of some 5,500 compounds screened, about 2,000 (36%) were called active. Roughly 18% stayed inconclusive and do not appear here. Cut-off read from the data, not from the text of the source: active = normalized growth mostly below about 0.91 (no sharp cut-off); inconclusive = no clear call, values can overlap the other calls; inactive = mostly above about 0.92. The list shows a part of the results.

Assay: chemical genetic growth profiling, strain panel (AID 1159580);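 note: tested at 20 µM; growth read once vehicle control cultures reached saturation at 30 °C; 1 = growth at the plate median or of vehicle wells; lower values mean less growth of the strain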
Settings: S. cerevisiae deletion strains, growth OD

Measured: normalized growth

O=C(Oc1cc(O)cc2c1C[C@@H](OC(=O)c1cc(O)c(O)c(O)c1)[C@@H](c1cc(O)c(O)c(O)c1)O2)c1cc(O)c(O)c(O)c1
active: locus YBR229C, strain ROT2, stronger effect = lower value 0.482 | locus YCL029C, strain bik1, stronger effect = lower value 0.668 | locus YDL035C, strain GPR1, stronger effect = lower value 0.133 | locus YDL074C, strain BRE1, stronger effect = lower value 0.334 | locus YDL101C, strain DUN1, stronger effect = lower value 0.147 | locus YDL185W, strain tfp1, stronger effect = lower value 0.872 | locus YDL192W, strain arf1, stronger effect = lower value 0.638 | locus YDR101C, strain arx1, stronger effect = lower value 0.806 | locus YDR162C, strain NBP2, stronger effect = lower value 0.0879 | locus YDR318W, strain mcm21, stronger effect = lower value 0.736 | locus YDR388W, stronger effect = lower value 0.759 | locus YDR502C, strain sam2, stronger effect = lower value 0.52 | locus YEL061C, strain CIN8, stronger effect = lower value 0.438 | locus YER155C, strain BEM2, stronger effect = lower value 0.775 | locus YER167W, strain BCK2, stronger effect = lower value 0.492 | locus YGL086W, strain mad1, stronger effect = lower value 0.431 | locus YGL248W, strain PDE1, stronger effect = lower value 0.24 | locus YGR078C, strain PAC10, stronger effect = lower value 0.621 | locus YGR135W, strain pre9, stronger effect = lower value 0.62 | locus YGR252W, strain gcn5, stronger effect = lower value 0.658 | locus YHR079C, strain IRE1 (second series), stronger effect = lower value 0.79 | locus YHR129C, strain ARP1, stronger effect = lower value 0.337 | locus YHR200W, strain rpn10, stronger effect = lower value 0.661 | locus YIL066C, strain RNR3, stronger effect = lower value 0.096 | locus YIL073C, strain SPO22, stronger effect = lower value 0.241 | locus YIR030C, strain dcg1, stronger effect = lower value 0.889 | locus YJL134W, strain LCB3, stronger effect = lower value 0.551 | locus YJL187C, strain SWE1 (second series), stronger effect = lower value 0.104
inactive: locus YAL021C, strain ccr4, stronger effect = lower value 1.01 | locus YAL026C, strain drs2, stronger effect = lower value 0.988 | locus YAL030W, strain snc1, stronger effect = lower value 1.01 | locus YBL061C, strain skt5, stronger effect = lower value 1.01 | locus YBR009C, strain hhf1, stronger effect = lower value 1.01 | locus YBR021W, strain FUR4, stronger effect = lower value 1.05 | locus YBR023C, strain chs3, stronger effect = lower value 1.02 | locus YBR171W, strain sec66, stronger effect = lower value 0.994 | locus YBR231C, strain swc5, stronger effect = lower value 1.02 | locus YBR279W, strain paf1, stronger effect = lower value 1.01 | locus YCL011C, strain gbp2, stronger effect = lower value 0.979 | locus YCL016C, strain dcc1, stronger effect = lower value 1.01 | locus YCL061C, strain MRC1, stronger effect = lower value 0.983 | locus YCL069W, strain vba3, stronger effect = lower value 0.992 | locus YCR088W, strain abp1, stronger effect = lower value 0.992 | locus YDL005C, strain med2, stronger effect = lower value 1.01 | locus YDL040C, strain nat1, stronger effect = lower value 0.998 | locus YDR001C, strain nth1, stronger effect = lower value 0.986 | locus YDR069C, strain doa4, stronger effect = lower value 1 | locus YDR137W, strain rgp1, stronger effect = lower value 0.99 | locus YDR159W, strain sac3, stronger effect = lower value 1.04 | locus YDR195W, strain ref2 1 | locus YDR297W, strain sur2, stronger effect = lower value 1.02 | locus YDR334W, strain swr1, stronger effect = lower value 0.996 | locus YDR335W, strain msn5, stronger effect = lower value 1.01 | locus YDR392W, strain spt3, stronger effect = lower value 1.02 | locus YEL003W, strain gim4, stronger effect = lower value 0.983 | locus YEL037C, strain rad23, stronger effect = lower value 0.982 | locus YEL061C, strain CIN8 (second series), stronger effect = lower value 1 | locus YER015W, strain faa2, stronger effect = lower value 0.989 | locus YER016W, strain bim1, stronger effect = lower value 1.02 | locus YER110C, stronger effect = lower value 0.956 | locus YER111C, strain swi4, stronger effect = lower value 0.974 | locus YER155C, strain BEM2 (second series), stronger effect = lower value 0.975 | locus YFR010W, strain ubp6, stronger effect = lower value 0.997 | locus YGL078C, strain dbp3, stronger effect = lower value 0.99 | locus YGL167C, strain pmr1, stronger effect = lower value 1.01 | locus YGL173C, strain kem1, stronger effect = lower value 1.02 | locus YGL227W, strain vid30, stronger effect = lower value 0.994 | locus YGL240W, strain doc1, stronger effect = lower value 1.05 | locus YGL253W, strain hxk2, stronger effect = lower value 1.03 | locus YHR013C, strain ard1, stronger effect = lower value 1.02 | locus YHR027C, strain rpn1, stronger effect = lower value 1.02 | locus YHR030C, strain SLT2, stronger effect = lower value 1.01 | locus YHR079C, strain IRE1, stronger effect = lower value 1 | locus YHR094C, strain hxt1, stronger effect = lower value 0.932 | locus YHR142W, strain chs7, stronger effect = lower value 1.01 | locus YIL125W, strain kgd1, stronger effect = lower value 0.958 | locus YJL092W, strain hpr5, stronger effect = lower value 0.989 | locus YJL095W, strain BCK1 (second series), stronger effect = lower value 1.02 | locus YJL115W, strain asf1, stronger effect = lower value 1 | locus YJL129C, strain trk1, stronger effect = lower value 1.03 | locus YJL154C, strain vps35, stronger effect = lower value 0.988 | locus YJL164C, strain tpk1, stronger effect = lower value 1.01 | locus YJL166W, strain qcr8, stronger effect = lower value 1.04 | locus YJL168C, strain set2, stronger effect = lower value 0.937
0.115 (active) and 0.99 (inactive): locus YJL095W, strain BCK1, stronger effect = lower value
